Inconclusive results are not listed. A number with no mark means an inactive call. Activity calls are given as the source filed them. Unless noted, calls come from the whole dose curve; as a rule, active = well fitted curve in the direction sought with a large enough effect; inconclusive = small, poorly fitted or top-dose-only effect, or another doubt; inactive = no such curve, though single readings can be large; an effect the other way counts as inactive or inconclusive.
System: not listed separately
Assay: Cell Viability - LYMP2-016 (AID 984);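 note: cells exposed to compound for 24 hours at 37 °C; % is set by controls: 0 for no effect and ±100 for the full control effect; nearly all actives have a fitted effect of over 55% in size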
Details: LYMP2-016 lymphoblastoid cell viability, qHTS; series mostly up to 92.2 µM; activity change, negative = cytotoxicity: at the top concentration
Summary of the method: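 Human lymphoblastoid LYMP2-016 cells, 2500 per well, treated with compounds for 24 h at 37 C. Viability read as intracellular ATP by CellTiter-Glo luminescence after 30 min at room temperature; AC50 from Hill fits of concentration-response.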

| Compound | activity change, negative = cytotoxicity | Potency |
| --- | --- | --- |
| C=CCc1ccc(OC)c(OC)c1 | -4.82% | – |
| C=C(C)C1CC=C(C)C(O)C1 (centres undefined) | -7.72% | – |
| CC1=C2[C@H](/C=C(\C)C(=O)O)CC[C@@H](C)[C@H]2CC1 | -9.63% | – |
| CCCCCCCCCCCC(=O)O | – | inactive |

System: not listed separately
Assay: Cell Viability - LYMP2-018 (AID 985);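 note: compound exposure lasted 24 hr at 37 °C; plate controls were DMSO only for no effect and tetraoctylammonium bromide at 92 µM for full effect; nearly all actives have a fitted effect of over 50% in size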
Details: LYMP2-018 lymphoblastoid cells, viability (qHTS); series mostly up to 92.2 µM; activity change, negative = cytotoxicity: at the top concentration
Summary of the method: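 In this qHTS viability assay, cells are treated for 24 hr and cellular ATP is quantified by luciferase-based luminescence, with tetraoctylammonium bromide as positive control.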

| Compound | activity change, negative = cytotoxicity | Potency |
| --- | --- | --- |
| C=CCc1ccc(OC)c(OC)c1 | -14.1% | – |
| C=C(C)C1CC=C(C)C(O)C1 (centres undefined) | -6.7% | – |
| CC1=C2[C@H](/C=C(\C)C(=O)O)CC[C@@H](C)[C@H]2CC1 | -8.93% | – |
| CCCCCCCCCCCC(=O)O | – | inactive |

System: not listed separately
Assay: Cell Viability - LYMP2-022 (AID 987);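 note: 0% = DMSO alone and full effect = tetraoctylammonium bromide at 92 µM; nearly all actives have a fitted effect of over 55% in size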
Details: LYMP2-022 lymphoblastoid cell viability; series mostly up to 92.2 µM; viability change, negative = cytotoxic: at the top concentration
Summary of the method: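 In this qHTS cytotoxicity screen, compound titrations were incubated 24 hr at 37 C with human lymphoblastoid cells in complete medium. Luciferase-based ATP luminescence provided the viability signal.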

| Compound | viability change, negative = cytotoxic | Potency |
| --- | --- | --- |
| C=CCc1ccc(OC)c(OC)c1 | -6.91% | – |
| CC1=C2[C@H](/C=C(\C)C(=O)O)CC[C@@H](C)[C@H]2CC1 | -19.1% | – |
| CCCCCCCCCCCC(=O)O | – | inactive |

System: not listed separately
Assay: Cell Viability - LYMP2-024 (AID 988);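 note: plate controls were DMSO only for no effect and 92 µM tetraoctylammonium bromide for full effect; nearly all actives have a fitted effect of over 60% in size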
Details: LYMP2-024 lymphoblastoid cell viability; series mostly up to 92.2 µM; activity change, negative = cytotoxicity: at the top concentration
Summary of the method: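 Cells at 2500 per well received compound for 24 hr after a 5 hr settling period. Viability was scored by CellTiter-Glo luminescence, with AC50 from Hill fits.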

| Compound | activity change, negative = cytotoxicity | Potency |
| --- | --- | --- |
| C=CCc1ccc(OC)c(OC)c1 | 3.74% | – |
| C=C(C)C1CC=C(C)C(O)C1 (centres undefined) | -4.91% | – |
| CCCCCCCCCCCC(=O)O | – | inactive |

System: not listed separately
Assay: Cell Viability - LYMP1-002 - Assay at 40 hr (AID 994);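 note: 0% = DMSO only and full inhibition = 92 µM tetraoctylammonium bromide; nearly all actives have a fitted effect of over 60% in size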
Details: LYMP1-002 lymphoblastoid cell viability; series mostly up to 92.2 µM; viability change, negative = cytotoxic: at the top concentration
Summary of the method: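 Concentration-dependent ATP loss after 40 hr treatment at 37 C defined toxicity; AC50 values were obtained by fitting the standard Hill equation.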

| Compound | viability change, negative = cytotoxic | Potency |
| --- | --- | --- |
| C=CCc1ccc(OC)c(OC)c1 | -1.01% | – |
| C=C(C)C1CC=C(C)C(O)C1 (centres undefined) | -3.48% | – |
| CC1=C2[C@H](/C=C(\C)C(=O)O)CC[C@@H](C)[C@H]2CC1 | -10.1% | – |
| CCCCCCCCCCCC(=O)O | – | inactive |

Molecular target: Dual specificity protein kinase CLK4 (Homo sapiens) (UniProt Q9HAZ1)
Assay: qHTS Assay for Inhibitors of CDC-like Kinase 4 (ADP-FP Assay) (AID 1795);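 note: recombinant human CLK4 phosphorylating RS repeat peptide at 1 µM ATP; % is set by controls: 0 for no effect and ±100 for the full control effect; nearly all actives have a fitted effect of over 60% in size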
Details: Transcreener ADP fluorescence polarization; series mostly up to 50 µM; activity change, negative = inhibition: at the top concentration
Summary of the method: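 Recombinant Clk4 (6.25 nM) phosphorylated 100 uM RS repeat peptide with 1 uM ATP in 25 mM Tris pH 7.5, 10 mM MgCl2, 0.5 mM EGTA, 2.5 mM DTT, 0.01% Triton X-100 for 1 h. ADP was detected by Transcreener ADP2 competitive fluorescence polarization after 30 min at room temperature.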

Sequence of Dual specificity protein kinase CLK4 (Homo sapiens) (Q9HAZ1 whole entry, looked up): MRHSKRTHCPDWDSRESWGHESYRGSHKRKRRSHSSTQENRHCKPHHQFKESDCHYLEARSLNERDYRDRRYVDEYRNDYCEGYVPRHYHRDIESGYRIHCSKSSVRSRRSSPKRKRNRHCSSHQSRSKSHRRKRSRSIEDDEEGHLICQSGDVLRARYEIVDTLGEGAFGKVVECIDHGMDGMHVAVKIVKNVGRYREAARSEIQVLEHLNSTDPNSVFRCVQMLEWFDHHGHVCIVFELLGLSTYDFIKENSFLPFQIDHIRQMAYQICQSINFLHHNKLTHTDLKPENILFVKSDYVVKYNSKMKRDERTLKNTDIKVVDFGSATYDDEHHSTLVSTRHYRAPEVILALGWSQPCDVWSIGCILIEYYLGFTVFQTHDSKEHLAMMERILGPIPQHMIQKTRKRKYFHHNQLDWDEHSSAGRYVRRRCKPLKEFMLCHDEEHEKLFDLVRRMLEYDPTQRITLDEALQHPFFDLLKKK

| Compound | activity change, negative = inhibition |
| --- | --- |
| CN(C)Cc1ccccc1-c1ccc2ncnc(N(C)C)c2c1 | -0.459% |
| COc1ccc2[nH]cc(CCNc3ncncc3-c3ccccc3C(F)(F)F)c2c1 | -3.19% |
| COc1ccccc1CNc1nc(-c2cccc(NS(C)(=O)=O)c2)nc2ccccc12 | -10.4% |
| COc1cccc(Cn2c(=O)cnc3cnc(N(C)C)nc32)c1 | -20.3% |
| CNc1ncncc1-c1ccccc1CN(C)C | -4.9% |
| CN(C)C(=O)c1ccc(-c2ccc3ncnc(Nc4ccc(F)cc4)c3c2)cc1 | -22.5% |
| c1ccc2c(NCCN3CCOCC3)nc(-c3ccc4c(c3)OCO4)nc2c1 | -23.5% |
| CN1CCN(c2nc(-c3ccoc3)nc3ccccc23)CC1 | -23.4% |
| CN(C)c1nc(-c2cccc(NS(C)(=O)=O)c2)nc2ccccc12 | -15.2% |
| CN1CCN(c2nc(-c3cccnc3)nc3ccccc23)CC1 | -20.9% |
| O=c1cnc2cnc(N3CCOCC3)nc2n1Cc1cccs1 | -23.3% |
| COc1ccccc1CNc1ncncc1-c1ccccc1C(F)(F)F | 5.5% |
| COc1ncc2nc(-c3cccs3)c(=O)n(CCC#N)c2n1 | 4.29% |
| COc1ccccc1-c1nccc(N2CCN(C)CC2)n1 | 2.23% |
| Cc1nc2cnc(N3CCOCC3)nc2n(CCc2ccccc2)c1=O | -18.3% |
| COc1ccccc1CNc1ncnc2ccc(-c3ccc(C(=O)N(C)C)cc3)cc12 | -4.82% |
| c1ccc2c(NCCN3CCOCC3)nc(-c3ccoc3)nc2c1 | -9.33% |

System: not listed separately
Assay: qHTS Assay for Identification of Small Molecule Inducers of Hypoxia Response (AID 2120; active = well fitted curve in the direction sought with a large enough effect in the signal ratio, with a control signal flat, not every such curve was filed as active; the % refers to the signal ratio; note: 0% is about no effect)
Details: hypoxia response reporter cells, beta-lactamase ratio readout; series mostly up to 104 µM; activation: at the top concentration
Summary of the method: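 HRE-bla ME-180, 2500 cells/well, 0.5% dialyzed FBS medium; cpd titration, 17 h 37 degrees C; CCF4 2.5 h RT; Ex 405, Em 460/530 ratio -> %Activity, AC50.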

| Compound | activation | outcome |
| --- | --- | --- |
| C=CCc1ccc(OC)c(OC)c1 | 1.09% | – |
| C=C(C)C1CC=C(C)C(O)C1 (centres undefined) | 0.609% | – |
| CC1=C2[C@H](/C=C(\C)C(=O)O)CC[C@@H](C)[C@H]2CC1 | 0.711% | – |
| CCCCCCCCCCCC(=O)O | – | inactive |

Reference: PubChem BioAssay (NCATS)
